A selection: hits, their analogues and other compounds. The true share with any hit is near 8.5%.
JMJD2E inh – qHTS Assay for Inhibitors of Human Jumonji Domain Containing 2E (JMJD2E) | JMJD2E catalytic domain, FDH-coupled NADH fluorescence (FDH is formaldehyde dehydrogenase) | 1.6% of 230,000 active | Potency, µM (series often up to 57.1 µM), actives largely listed as inhibitors | Lysine-specific demethylase 4E (Homo sapiens), B2RXH2; further: nearly all actives have a fitted effect of over 50% in size
Sfp PPTase inh – qHTS Assay for Inhibitors of Bacillus subtilis Sfp phosphopantetheinyl transferase (PPTase); 3.5% of 310,000 active; Potency, µM, actives largely listed as inhibitors; 4'-phosphopantetheinyl transferase ffp (Bacillus subtilis), Q9F4F7; Biochemical Sfp PPTase activity, qHTS; active means well fitted curve in the direction sought with a large enough effect; inconclusive means small, poorly fitted or top-dose-only effect, or another doubt; inactive means no such curve, though single readings can be large; an effect the other way counts as inactive or inconclusive;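 further: the enzyme is Sfp with the accession as filed and its product quenches rhodamine fluorescence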
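After 15 min at room temperature with compound, 15 nM Sfp received 5 uM rhodamine-CoA plus 12.5 uM BHQ-2-ybbR (50 mM Hepes pH 7.6, 10 mM MgCl2). Rate came from the fluorescence difference over 30 min, ex 525/em 598 nm.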
ALDH1A1 block – qHTS Assay for Inhibitors of Aldehyde Dehydrogenase 1 (ALDH1A1); Aldehyde dehydrogenase 1A1 (Homo sapiens), P00352; AID 1030, 2008; 7.3% of 220,000 active; Purified ALDH1A1, NADH fluorescence, propionaldehyde substrate; Potency, µM (top dose mostly 75.3 µM), hits mostly inhibitors
NPSR antag – qHTS Assay for Antagonists of the Neuropeptide S Receptor: cAMP Signal Transduction | Q6W5P4 | CHO-NPSR cells, cAMP TR-FRET, antagonist mode | Potency, µM (doses to about 38.3 µM), actives largely listed as inhibitors | 1% of 220,000 active | AID 1461, 2008; active means well fitted curve in the direction sought with a large enough effect; inconclusive means small, poorly fitted or top-dose-only effect, or another doubt; inactive means no such curve, though single readings can be large; an effect the other way counts as inactive or inconclusive; further: nearly all actives have a fitted effect of over 50% in size
RGS12 GoLoco inh – qHTS Assay for Inhibitors of RGS12 GoLoco Motif Activity (Red Fluorophore); Potency, µM (highest dose often 61.6 µM), most hits filed as inhibitors; 0.44% of 230,000 active; Guanine nucleotide-binding protein G(i) subunit alpha-1 (Homo sapiens), P63096; Gai1:RGS12 GoLoco peptide FP, rhodamine, 10 min; AID 880, 2007; active means well fitted inhibition curve with a large enough effect, not every such curve was filed as active; inactive means no such curve, though single readings can be large or run the other way; further: nearly all actives have a fitted effect of over 30% in size
Target sequence (P63096 whole entry, looked up): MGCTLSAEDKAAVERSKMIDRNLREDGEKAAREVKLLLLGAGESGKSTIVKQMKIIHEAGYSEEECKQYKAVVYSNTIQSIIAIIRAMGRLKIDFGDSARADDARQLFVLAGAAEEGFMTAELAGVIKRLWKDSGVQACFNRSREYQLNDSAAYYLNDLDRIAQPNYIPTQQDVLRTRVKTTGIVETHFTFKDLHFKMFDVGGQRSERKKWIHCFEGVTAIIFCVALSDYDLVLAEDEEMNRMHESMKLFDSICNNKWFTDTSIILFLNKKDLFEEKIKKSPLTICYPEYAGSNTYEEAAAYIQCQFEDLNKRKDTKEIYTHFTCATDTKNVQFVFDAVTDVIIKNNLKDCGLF
Coupling enz – qHTS Assay for Inhibitors of Fructose-1,6-bisphosphate Aldolase from Giardia Lamblia: Coupling assay counterscreen; coupling enzyme system counterscreen, AmpLite Red fluorescence; activity change, negative = inhibition, % at 58.2 µM, hits read low; 0.67% of 290,000 active; in the data active means activity change below about -30%
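Counterscreen lacking aldolase: glyceraldehyde-3-phosphate coupling-enzyme reagent preincubated 10 min at RT with compound (at 57.5 uM final), then substrate/coupling system with AmpLite Red added; fluorescence read at 525/598 nm after 20 min RT.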
Large screens that a line does not name were inactive. Unless noted, the call rests on the fitted dose curve; in most records, active means well fitted inhibition curve with a large enough effect (not every such curve was filed as active); inconclusive means small, poorly fitted or top-dose-only effect, or another doubt; inactive means no such curve, though single readings can be large or run the other way.

COc1cccc(/C=C2\SC(=S)N(N3CCOCC3)C2=O)c1OC	ALDH1A1 block 14µM
Cc1ccc(NCc2ccc(O)c3ncccc23)cc1C	none
O=C(NN1C(=O)/C(=C/c2cccs2)SC1=S)c1ccncc1	Sfp PPTase inh 79.4µM, NPSR antag inconclusive (no result: ALDH1A1 block)
Cc1cc(=O)[nH]c(N=N/C(=N/Nc2ccccc2C)c2ccccc2)n1	ALDH1A1 block inconclusive
O=C(Cn1cnc(S(=O)(=O)N2CCOCC2)c1)Nc1ccc(OC(F)(F)F)cc1	none (no result: JMJD2E inh, ALDH1A1 block, NPSR antag, RGS12 GoLoco inh, Coupling enz)
O=C(O)c1ccc(/C=C2\SC(=S)N(NC(=O)c3ccccc3[N+](=O)[O-])C2=O)cc1	none (no result: JMJD2E inh, ALDH1A1 block, NPSR antag, RGS12 GoLoco inh)
O=c1cc(-c2ccccc2Cl)oc2c([N+](=O)[O-])ccc(O)c12	none (no result: JMJD2E inh, NPSR antag)
CN(C)CCCN(C(=O)CCOc1ccccc1)c1nc2c(F)cccc2s1	Sfp PPTase inh 50µM, ALDH1A1 block 3.2µM
CCC(C)NC(=S)N1CCN(C(c2ccccc2)c2ccccc2)CC1 (stereo not given)	ALDH1A1 block inconclusive
O=C(OCC(=O)N1c2ccccc2Sc2ccccc21)C1CC(=O)N(Cc2ccco2)C1 (stereo not given)	ALDH1A1 block 35.5µM
CN(C)c1ccc(N=Nc2ccc(C(=O)O)cc2)cc1	Sfp PPTase inh 79µM (no result: JMJD2E inh, ALDH1A1 block, NPSR antag, RGS12 GoLoco inh)
O=C1CC(N2CCN(c3nc4ccccc4s3)CC2)C(=O)N1Cc1cccs1 (stereo not given)	ALDH1A1 block 22.4µM
Cc1cc(C)nc(-n2cc(C(=O)c3cc(F)ccc3O)cn2)n1	ALDH1A1 block 10µM
COc1ccc(C(=O)N[C@H](C(=O)OCc2cc(=O)oc3cc(C)ccc23)C(C)C)cc1	ALDH1A1 block 11µM
O=C(Nc1ccccc1)NC1CCCCNC1=O (stereo not given)	none (no result: ALDH1A1 block)
CCCCC(=NCCc1c(C)[nH]c2ccccc12)C1=C(O)CC(c2ccccc2)CC1=O (stereo not given)	ALDH1A1 block inconclusive, NPSR antag 7.9µM
Cc1ccc(CC(=S)N2CCOCC2)cc1	Sfp PPTase inh 35.5µM, ALDH1A1 block 23.8µM
COc1ccc(NC(=O)CC(c2ccccc2)c2ccco2)cc1 (stereo not given)	Sfp PPTase inh 45µM
Fc1cc(F)c(C2SCCN2C(=S)Nc2cccc(C(F)(F)F)c2)c(F)c1 (stereo not given)	ALDH1A1 block 14µM, NPSR antag inconclusive
CC1CN(CCC(=O)Nc2ccccc2F)CC(C)O1 (stereo not given)	none (no result: JMJD2E inh, ALDH1A1 block, NPSR antag, RGS12 GoLoco inh)
CCOC(=O)N1CCN(C(=O)CCC(=O)N2CCOc3ccc(C)cc32)CC1	ALDH1A1 block 25.1µM (no result: RGS12 GoLoco inh)
Cn1nc(C(=O)NCCc2ccc(S(N)(=O)=O)cc2)c2ccccc2c1=O	none
CCOc1cccc2sc(N(CCCN(C)C)C(=O)c3ccc(S(=O)(=O)N4CCc5ccccc5C4)cc3)nc12	none (no result: JMJD2E inh, ALDH1A1 block, NPSR antag, RGS12 GoLoco inh)
CCC(=O)N1c2ccc(S(=O)(=O)NC3CCCCC3)cc2CC1C (stereo not given)	none (no result: JMJD2E inh, ALDH1A1 block, NPSR antag, RGS12 GoLoco inh)
COCCNC(=O)c1ccc(C2SCC(=O)N2CCc2ccccc2)cc1 (stereo not given)	none (no result: JMJD2E inh, ALDH1A1 block, NPSR antag, RGS12 GoLoco inh)
O=C(CNC(=O)C(c1ccccc1)c1ccccc1)N/N=C/c1ccc(O)cc1O	JMJD2E inh 20µM (no result: ALDH1A1 block)
O=C(NC(=S)Nc1cccc2cccnc12)c1ccccc1	ALDH1A1 block inconclusive, NPSR antag inconclusive
c1ccc(-c2cc3c(nn2)CCc2nonc2-3)cc1	ALDH1A1 block inconclusive
CC(C)OC(=O)/C(C#N)=C\c1cccnc1	ALDH1A1 block 8.9µM
CN(C)S(=O)(=O)Oc1ccsc1C(=O)Nc1ccc(Cl)c(Cl)c1	JMJD2E inh inconclusive, NPSR antag inconclusive
